Screens from PubChem BioAssay.
aSyn UTR inh = 5' untranslated region of α-synuclein, MLPCN primary screen. alpha-synuclein 5'UTR reporter, inhibitor activity. inhibition, % (tested at 7.5 µM). 300,000 compounds, 0.82% hits. AID 1813; in the data active = inhibition above about 60%; inconclusive = no clear call, values can overlap the other calls;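 also: H4 neuroglioblastoma cells stably carrying SNCA 5'UTR luciferase fusion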
697 NFkB inh = inhibitors of the PMA/ionomycin-induced NF-kB reporter in 697 B cells. inhibition, % at 4 µM. 330,000 compounds, 0.33% hits. 697 B-cell NF-kB luciferase reporter, 16 h. AID 435022; in the data active = inhibition above about 35%
H9c2 TAG inh = inhibitors of triacylglycerol accumulation; H9c2 cells, Nile Red lipid (TAG) fluorescence; cells loaded with 200 µM oleic acid; inhibition, % at 12.5 µM; 230,000 compounds, 0.66% hits;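 active = pattern-corrected inhibition of lipid staining of at least 50% with the nuclear-stain viability signal not falling by more than 50%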
Shn3 3UTR inh = inhibitors of Schnurri-3 3'UTR reporter in osteoblasts. Clone20 osteoblast Shn3 3'UTR firefly luciferase, 24 h. inhibition, % at 12.5 µM. 360,000 compounds, 0.52% hits;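 active = mean inhibition of at least 75% with every replicate also reaching 75%; inconclusive = mean inhibition at least 75% but some replicate below; inactive = mean inhibition below 75%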
Jurkat NFkB inh = inhibitors of the PMA/ionomycin-induced NF-kB reporter in Jurkat cells; 330,000 compounds, 0.53% hits; inhibition, % at 4 µM; PMA/ionomycin-induced NF-kB luciferase reporter, luminescence; AID 435003; in the data active = inhibition above about 50%
Gli-Sufu block = antagonists of Gli-Sufu signaling; inhibition, % at 5 µM; 340,000 compounds, 0.74% hits; Sufu-KO-LIGHT fibroblasts, Gli luciferase reporter luminescence; AID 588413;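 active = inhibition above about 55%, limit read from the data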
Gli antag conf = confirmation of Gli-SUFU pathway antagonists | shares compounds with Gli-Sufu block | Sufu-KO-LIGHT cells, Gli luciferase reporter, luminescence | inhibition, % at 5 µM | 2,500 compounds, 40% hits;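 active = mean inhibition at 5 µM reaching about 45%, limit read from the data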
SufuKO cytotox = cytotoxicity counter-screen for Gli-SUFU antagonists. Sufu-KO-LIGHT cells cytotoxicity, ATP luminescence. AID 651994. 2,500 compounds, 32% hits. shares compounds with Gli-Sufu block. cytotoxicity, % at 5 µM;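 active = mean cytotoxicity at 5 µM above about 25%, limit read from the data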;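 also: cells exposed to compound overnight for roughly 16 to 18 hours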
Wnt3a cs = counter-screen for Gli-SUFU antagonists: Wnt3a reporter inhibition | inhibition, % at 6.25 µM | Wnt-LIGHT cells, Wnt3a-driven luciferase reporter, luminescence | shares compounds with Gli-Sufu block | 2,500 compounds, 20% hits;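 active = mean inhibition above about 25%, limit read from the data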
Large screens that a line does not name were inactive (follow-up assays come after a bar, where shown). This is a sample that favours compounds with a hit; in the whole collection about 2.3% have one here.

C1CCC(c2nn3c(-c4n[nH]c5c4CCC5)nnc3s2)CC1	aSyn UTR inh inconclusive
CCN(CC)S(=O)(=O)c1cccc(C(=O)OC2CC(C)OC2=O)c1 (stereo not drawn)	none (no result: H9c2 TAG inh)
C=CCOc1ccc(CN(C)CC(=O)Nc2ccc3c(c2)CCC3)cc1	none
COc1ccc(NC(=O)c2oc3ccccc3c2CSC)cc1S(=O)(=O)N1CCOCC1	none (no result: aSyn UTR inh)
N#Cc1c(N2C(=O)C3C4C=CC(C4)C3C2=O)sc2c1CCC2 (stereo not drawn)	none
Cc1ccc[n+](CC(=O)Nc2ccc(C)c(C)c2)c1	none (no result: H9c2 TAG inh)
COc1ccc(-n2c(-c3ccc(Br)cc3)c[n+]3c2CCC3)cc1	Gli-Sufu block 80.4 | Gli antag conf 80.4 | SufuKO cytotox 37.8 | Wnt3a cs inactive
CC(=O)N1CCN(C(=O)c2c(-c3ccccc3)noc2C)CC1	Gli-Sufu block 59 (no result: aSyn UTR inh) | Gli antag conf inactive | SufuKO cytotox inactive | Wnt3a cs inactive
Cc1cc(C)nc(/N=C(\N)Nc2ccccc2-c2ccccc2)n1	Gli-Sufu block 59.7 | Gli antag conf inactive | SufuKO cytotox inactive | Wnt3a cs inactive
Cc1cccc(Nc2nc(N)nc(-c3oc4ccccc4c3C)n2)c1	none
CCOC(=O)c1sc(NC(=O)CSc2n[nH]c(-c3ccccc3)n2)c(C#N)c1C	none
Cc1ccccc1Nc1nc(N)nc(CCl)n1	none
Cc1cc(SC#N)cc(C)c1NC(=O)CCl	none | Gli antag conf 46.1 | SufuKO cytotox 50.2 | Wnt3a cs inactive
COc1cccc(CN(C)C(=O)C2CCN(S(=O)(=O)c3ccc(C)cc3)CC2)c1OC	none (no result: aSyn UTR inh)
COc1ccccc1CN(C(=O)Cc1cccs1)C(C(=O)NC1CCCC1)c1ccncc1 (stereo not drawn)	Gli-Sufu block 55.5 (no result: H9c2 TAG inh) | Gli antag conf inactive | SufuKO cytotox 26.9 | Wnt3a cs inactive
CN(C)S(=O)(=O)c1ccc2nnn(O)c2c1	Gli-Sufu block 58.8 | Gli antag conf inactive | SufuKO cytotox inactive | Wnt3a cs inactive
O=C(C1=C[C@H](c2coc3ccccc3c2=O)C[C@H](OCc2ccc(CO)cc2)O1)N1CCN(Cc2ccc3c(c2)OCO3)CC1	none | Gli antag conf inactive | SufuKO cytotox inactive | Wnt3a cs inactive
CCc1ccc2c(c1)CCCN2C(=O)c1ccccc1C(=O)O	Shn3 3UTR inh 88 (no result: H9c2 TAG inh) | Gli antag conf inactive | SufuKO cytotox inactive | Wnt3a cs inactive
CN(C)C(=O)N1CCC(C(=O)NC2CCCCCCC2)CC1	none (no result: H9c2 TAG inh)
COc1ccc(CNc2ncnc3sccc23)cc1	Shn3 3UTR inh inconclusive, Gli-Sufu block 61.1 (no result: H9c2 TAG inh) | Gli antag conf 48.5 | SufuKO cytotox 37.4 | Wnt3a cs inactive
CCN(CC)C(=O)c1ccc(S(=O)(=O)N2CCC(c3nc4ccccc4s3)CC2)cc1	Gli-Sufu block 58.6 (no result: H9c2 TAG inh) | Gli antag conf inactive | SufuKO cytotox inactive | Wnt3a cs inactive
CCOC(=O)CC1C(=O)NCCN1S(=O)(=O)c1cc(Cl)c(Cl)cc1Cl (stereo not drawn)	none
COc1ccc(NC(=S)c2ccc(N(C)C)cc2)cc1	none
O=C(NCCOC(=O)c1ccc(C(=O)OCCNC(=O)c2ccccc2)o1)c1ccccc1	none | Gli antag conf inactive | SufuKO cytotox inactive | Wnt3a cs inactive
O=C(Nc1ccncc1)c1cccc(S(=O)(=O)N2CCc3ccccc32)c1	Shn3 3UTR inh 91, Gli-Sufu block 56 | Gli antag conf 55 | SufuKO cytotox inactive | Wnt3a cs 40
CCN(CC)S(=O)(=O)c1ccc(S(=O)(=O)N2CCC(C(=O)NC3CCN(Cc4ccccc4)CC3)CC2)cc1	none (no result: H9c2 TAG inh)
Brc1ccc(C2=Nn3c(Cn4nnc5ccccc54)nnc3SC2)cc1	none | Gli antag conf inactive | SufuKO cytotox inactive | Wnt3a cs inactive
O=C(c1ccc(Cl)cc1)N1CCN(c2ccnc3cc(Cl)ccc23)CC1	Gli-Sufu block 67 (no result: 697 NFkB inh, Jurkat NFkB inh) | Gli antag conf 69 | SufuKO cytotox inactive | Wnt3a cs inactive
CC(C)Oc1ccccc1/C=N/Nc1ccccc1[N+](=O)[O-]	none (no result: H9c2 TAG inh)
COC(=O)c1cc(NC(=O)COC(=O)CCc2nc3ccccc3c(=O)[nH]2)cc(C(=O)OC)c1	none (no result: aSyn UTR inh)
